Rows were chosen to be rich in hits. Some 0.62% of all compounds tested hit in one or more screens of this group.
Akt phos inh: Akt phosphorylation inhibition. Neuro2A IGF-stimulated pAkt S473 HTRF, 20 min; active compounds read low. activity change, % for hits at 50 µM. 360,000 tested, 0.32% active; in the data active = activity change below about -80%; inconclusive = mostly about -51% to -80%; note: % is set by controls: 0 for no effect and ±100 for the full control effect
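Neuro2A cells in DMEM with 0.5% FBS, overnight at 37 deg C, given compound at single 50 µM final, then IGF (6 nM final) for 20 min at 37 deg C. Lysed; phospho-Akt Ser473 by HTRF after 24 h, 665/615 ratio.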
Rango release inh: inhibition of RanGTP-driven Rango-importin beta dissociation; 340,000 tested, 0.071% active; AID 540253; Biochemical FRET Rango-importin beta, RanGTP-induced dissociation; O95149+P62826; Potency, µM (titrated, usually from 46.1 µM), for inactives: at the highest dose activity change, negative = inhibition; note: potency is the fitted concentration of half-maximal effect; % of control where 0% means no effect; nearly all actives have a fitted effect of over 45% in size
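Rango/importin beta premix (0.1/0.25 uM final), PBS + 1 mM DTT + 0.02% Tween-20 + 0.1% BSA; cpd 5 min RT; FRET pre-read; + RanGTP-RCC1 (0.6 uM Ran, 2 mM GTP, 0.2 uM RCC1); 45 min RT; FRET post-read, ex 430, em 486/530 nm.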
Rango-impB inh: prevents formation of the Rango-importin beta complex | Potency, µM (doses to about 92.2 µM), inactives show at the highest dose inhibition of complex formation | Rango CFP/YFP FRET sensor + importin beta, 45 min | 340,000 tested, 0.031% active | Q14974;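 note: potency is the fitted concentration of half-maximal effect; 0% = DMSO wells and 100% = buffer wells lacking importin beta; nearly all actives have a fitted effect of over 15% in size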
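Inhibition scored from the CFP 486 nm/YFP 530 nm FRET ratio 45 min after adding 0.125 microM importin beta to 50 nM Rango biosensor preincubated 5 min with compound (room temperature, PBS with DTT, Tween-20, BSA). No-importin wells as positive control.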
p53 reactivator: restores transcriptional activity of mutant p53. H1299 p53-A138V BP100-luciferase reporter, luminescence, 24 h. Potency, µM (doses to about 92.2 µM), for inactives: top-dose activity change, positive = activation, hits mostly activators. 320,000 tested, 0.063% active. AID 504706; active = well fitted activation curve with a large enough effect; inconclusive = small, poorly fitted or top-dose-only effect; inactive = no such curve, though single readings can be large or run the other way; note: potency is the fitted concentration of half-maximal effect; % of control where 0% means no effect; nearly all actives have a fitted effect of over 45% in size
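p53-null H1299 cells stably carrying temperature-sensitive p53-A138V and a BP100-luciferase reporter were pinned with compounds (4-point, 1:5 series) and held 24 hrs at 37 deg C. Luminescence was read 10 min after detection reagent.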
TSHR antagonist: antagonists of human thyroid stimulating hormone receptor; P16473; TSHR-expressing cells, TSH-stimulated cAMP HTRF, 2 h; active compounds read low; activity change, negative = inhibition, % at 11.5 µM; 330,000 tested, 0.2% active; AID 504810;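 active = activity change below a set negative limit, meaning inhibition stronger than a set level, cut at about -70% in these data; inconclusive = activity change between two set negative limits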; note: % is set by controls: 0 for no effect and ±100 for the full control effect
Target sequence (P16473 whole entry, looked up): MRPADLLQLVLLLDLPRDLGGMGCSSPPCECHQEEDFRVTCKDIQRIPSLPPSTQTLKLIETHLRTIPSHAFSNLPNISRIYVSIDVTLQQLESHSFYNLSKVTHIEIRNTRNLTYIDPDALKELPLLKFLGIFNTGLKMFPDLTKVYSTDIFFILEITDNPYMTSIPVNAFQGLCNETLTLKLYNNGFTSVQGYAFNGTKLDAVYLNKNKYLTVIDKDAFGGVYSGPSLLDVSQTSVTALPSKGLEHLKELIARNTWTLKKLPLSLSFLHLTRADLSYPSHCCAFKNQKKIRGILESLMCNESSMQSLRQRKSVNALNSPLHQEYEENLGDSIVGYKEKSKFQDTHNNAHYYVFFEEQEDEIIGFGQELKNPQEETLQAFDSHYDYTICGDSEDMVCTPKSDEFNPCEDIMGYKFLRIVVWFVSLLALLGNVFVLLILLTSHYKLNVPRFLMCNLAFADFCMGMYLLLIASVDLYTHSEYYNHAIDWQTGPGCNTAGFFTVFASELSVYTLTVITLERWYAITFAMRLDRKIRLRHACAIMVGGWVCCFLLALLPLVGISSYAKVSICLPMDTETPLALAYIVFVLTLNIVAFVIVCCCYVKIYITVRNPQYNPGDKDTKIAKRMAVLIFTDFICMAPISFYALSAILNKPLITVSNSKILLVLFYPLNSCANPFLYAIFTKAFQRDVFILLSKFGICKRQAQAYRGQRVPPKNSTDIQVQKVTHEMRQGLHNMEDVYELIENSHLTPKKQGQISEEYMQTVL
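Competitive HTRF cAMP read-out (cryptate anti-cAMP antibody, cAMP-d2; 30 min, room temperature) in freshly harvested TSHR cells. Compounds added before TSH at EC80 (4nM final), followed by 2 hours' incubation at 37 deg C.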
Active calls of the source: *; [ ] = remark or other dose. Unless noted, calls come from the whole dose curve.

`O=C(c1cccc(Cl)c1)N1CCC(=O)N([C@H](COCc2cccc(Cl)c2)Cc2ccccc2)CC1` gave Akt phos inh inactive.
For CCCCn1c(CN2CCN(C)CC2)nc2ccccc21 the results were Akt phos inh -116.0%*, Rango release inh -6.4%, Rango-impB inh 0.3%, p53 reactivator 7.0% and TSHR antagonist 34.8.
Cc1cccc2cc(/C=N/NC(=O)c3ccccc3O)c(Cl)nc12 was read as Akt phos inh inactive, Rango release inh -5.3%, Rango-impB inh -1.5%, p53 reactivator -0.1% and TSHR antagonist -72.4*.
For O=C(Nc1ccc2c(c1)OCCO2)C(c1ccncc1)n1c(=O)c(-c2cc3ccccc3[nH]2)nc2ccccc21 (configuration not stated) the results were Akt phos inh inactive.
`COc1ccc(Cn2cc(CN3CC(N4CC=CC4)CS3(=O)=O)nn2)cc1` (configuration not stated) gave Akt phos inh inactive.
For CCNC(=S)N1CCN(S(=O)(=O)/C=C/c2ccccc2)CC1 the results were Akt phos inh inactive, Rango release inh 5.8%, Rango-impB inh -0.7%, p53 reactivator -4.1% and TSHR antagonist 34.9.
CCOC(=O)N1CCC(N2CCCC(CO)(Cc3cccc(OC)c3)C2)CC1 (configuration not stated) was read as Akt phos inh inactive, Rango release inh -13.0%, Rango-impB inh inconclusive, p53 reactivator -0.6% and TSHR antagonist -8.8.
Cc1cccc(NC(=S)NC(=O)C2CC2)c1 was read as p53 reactivator 25.1µM* and TSHR antagonist 16.0.
`Cc1cc(C)c(NC(=O)C2CCCN2CCO)c(C)c1` (configuration not stated) gave Rango release inh 1.3%, Rango-impB inh -0.8%, p53 reactivator 8.7% and TSHR antagonist 0.0.
`O=C(c1ccco1)N1CCCC(N2CCN(c3ccccc3F)CC2)C1` (configuration not stated) gave Akt phos inh inactive, Rango release inh 6.0%, Rango-impB inh -2.9%, p53 reactivator 20.8% and TSHR antagonist 17.1.
`CCn1c(SCC(=O)NCc2ccc3c(c2)OCO3)nnc1-c1cccs1` gave Akt phos inh -96.0%*, Rango release inh 1.0%, Rango-impB inh 0.1%, p53 reactivator -11.1% and TSHR antagonist 4.2.
For Cc1cccc2cc(/C=N/NC(=O)c3ccncc3)c(Cl)nc12 the results were Akt phos inh inactive, Rango release inh 7.9%, Rango-impB inh 0.2%, p53 reactivator -3.5% and TSHR antagonist -4.8.
For CCCNC(=O)NC(=O)COc1c(F)c(F)cc(F)c1F the results were Akt phos inh -101.5%*, Rango release inh inconclusive, Rango-impB inh -0.6%, p53 reactivator -2.7% and TSHR antagonist 17.8.
For COc1ccc(CN2C(=O)CSCC2(C)C(=O)NC(C)C)cc1 (configuration not stated) the results were Akt phos inh inactive.
Screening CCSc1nsc(NC(=O)Nc2cccc(F)c2)n1 returned Akt phos inh inactive, Rango release inh 11.2%, Rango-impB inh 2.2% and TSHR antagonist inconclusive.
`COCc1cc(C)nc(SCC(=O)Oc2ccccc2)c1C#N` gave Akt phos inh inactive, Rango release inh inconclusive, Rango-impB inh inconclusive, p53 reactivator 5.2% and TSHR antagonist -8.4.
`OCCNCCOc1ccccc1F` gave Akt phos inh -107.3%*, Rango release inh 1.8%, Rango-impB inh 0.2%, p53 reactivator -5.5% and TSHR antagonist -2.8.
N#C/C(=C\c1cc(Cl)cc(Cl)c1O)C(=O)NC1CCCCC1 was read as Akt phos inh inactive, Rango release inh 6.51µM*, Rango-impB inh inconclusive, p53 reactivator -7.6% and TSHR antagonist -16.9.
`c1ccc(-c2nn3c(C4CCCCC4)nnc3s2)cc1` gave Akt phos inh -114.4%*, Rango release inh 0.5%, Rango-impB inh -1.1%, p53 reactivator 5.4% and TSHR antagonist 9.6.
`COc1ccc(Cl)cc1NC(=O)C1CCN(C(=O)C2CC(=O)N(c3ccc(C)cc3)C2)CC1` (configuration not stated) gave Akt phos inh inactive, Rango release inh -13.3%, Rango-impB inh -2.6%, p53 reactivator -11.6% and TSHR antagonist -113.4*.
`O=C(Cc1cccs1)NCc1cccnc1` gave Akt phos inh -93.2%*, Rango release inh 14.8%, Rango-impB inh -3.7%, p53 reactivator -8.4% and TSHR antagonist -4.4.
`Cc1cc(NC(=O)CCCC(=O)OCC(F)(F)C(F)F)cc(C)c1C(=O)O` gave Akt phos inh -112.0%*, Rango release inh -0.6%, Rango-impB inh -5.3%, p53 reactivator 3.5% and TSHR antagonist 22.6.
`CC(NC(=O)c1ccc(S(=O)(=O)NCc2ccco2)cc1)c1ccc(F)cc1` (configuration not stated) gave Akt phos inh inactive, Rango release inh 21.3%, Rango-impB inh -2.0%, p53 reactivator 1.3% and TSHR antagonist -2.3.
Screening CC(C)OC(=O)CSc1nc2cc3c(cc2cc1C#N)OCO3 returned Akt phos inh -97.1%*, Rango release inh 2.1%, Rango-impB inh -3.6%, p53 reactivator inconclusive and TSHR antagonist -7.1.
Screening O=C(CCCCn1c(=O)c2ccccc2n(Cc2ccc(F)cc2)c1=O)NCc1ccco1 returned Akt phos inh -99.4%*, Rango release inh -1.9%, Rango-impB inh -0.9%, p53 reactivator -3.7% and TSHR antagonist -4.3.
COc1ccc(/C(N)=C/C(=O)C(C)(C)C)cc1 was read as Akt phos inh inactive, Rango release inh -0.4%, Rango-impB inh -4.5%, p53 reactivator inconclusive and TSHR antagonist -17.1.

Source: PubChem (National Center for Advancing Translational Sciences (NCATS))
